a7 integrin act – activates integrin-mediated alleviation for muscular dystrophy; 350,000 compounds, 0.064% hits; Potency, µM (highest dose often 38.3 µM), without a hit: at the top dose activation, actives largely listed as activators; alpha7betagal myoblasts, beta-gal FDG fluorescence, 48 h; AID 624291;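 note: 100% = response of the positive control SU9516; nearly all actives have a fitted effect of over 60% in size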
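alpha7betagal+/- myoblasts (passage 13, 250/well) treated 48 h at 37C with compounds at 1:260 dilution of DMSO stock. Lysed, then beta-galactosidase activity read as FDG fluorescence (ex 480/em 540) after 30 min, with pre-read for autofluorescence.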
VP16 counter – Gal4-VP16 reporter inhibition counter-screen; AID 2546; 310,000 compounds, 3.5% hits; Potency, µM (top dose mostly 53.6 µM), inactives show at the highest dose activity, negative = inhibition, usual class: inhibitors; Drosophila S2 Gal4-VP16 UAS-luciferase, luminescence, 20 h;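 note: Gal4-VP16 expression switched on by copper sulfate through the metallothionein promoter; % is set by controls: 0 for no effect and ±100 for the full control effect; nearly all actives have a fitted effect of over 50% in size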
uPA surface inh – blocks generation of uPA at the cell surface. cell surface uPA generation assay, qHTS. Potency, µM (top dose mostly 38.3 µM), inactives show at the top dose activity change, negative = inhibition, hits mostly inhibitors. 330,000 compounds, 0.31% hits. AID 540303; active = well fitted inhibition curve with a large enough effect; inconclusive = small, poorly fitted or top-dose-only effect; inactive = no such curve, though single readings can be large or run the other way; tested in mouse RAW 264.7 cells; note: % is set by controls: 0 for no effect and ±100 for the full control effect; nearly all actives have a fitted effect of over 55% in size
Chronic BCR inh – blocks chronic active B-cell receptor signaling; ABC-DLBCL IkBa-CBG/CBR reporter, luminescence ratio, 4 h; 340,000 compounds, 0.05% hits; Potency, µM (titrated, usually from 46.1 µM), for inactives: at the top dose activity change, negative = inhibition, most hits filed as inhibitors; active = well fitted inhibition curve with a large enough effect in the signal ratio, with a control signal flat, not every such curve was filed as active; inconclusive = small, poorly fitted or top-dose-only effect, or effect the other way, or a change in a side signal; the % refers to the signal ratio;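 note: plate controls were basal doxycycline-induced cells for no effect and cells given 10 µM MG132 for full effect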
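Doxycycline induced both beetle luciferases in TMD8 lymphoma cells; IKK-driven degradation limits the IkappaBalpha-fused green signal, while red luminescence normalises for cell number and nonspecific effects. Compounds tested up to 46 uM, 4 hrs.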
RORg inh – inhibitors of mouse ROR gamma transcriptional activity | P51450 | 310,000 compounds, 5.4% hits | Drosophila S2 Gal4-RORgamma UAS-luciferase reporter, 20 h | AID 2551 | Potency, µM (series often up to 53.6 µM), for the others: at the top dose activity change, negative = inhibition, usual class: inhibitors; note: % is set by controls: 0 for no effect and ±100 for the full control effect; nearly all actives have a fitted effect of over 60% in size
Target sequence (P51450 whole entry, looked up, the tested form may be a part): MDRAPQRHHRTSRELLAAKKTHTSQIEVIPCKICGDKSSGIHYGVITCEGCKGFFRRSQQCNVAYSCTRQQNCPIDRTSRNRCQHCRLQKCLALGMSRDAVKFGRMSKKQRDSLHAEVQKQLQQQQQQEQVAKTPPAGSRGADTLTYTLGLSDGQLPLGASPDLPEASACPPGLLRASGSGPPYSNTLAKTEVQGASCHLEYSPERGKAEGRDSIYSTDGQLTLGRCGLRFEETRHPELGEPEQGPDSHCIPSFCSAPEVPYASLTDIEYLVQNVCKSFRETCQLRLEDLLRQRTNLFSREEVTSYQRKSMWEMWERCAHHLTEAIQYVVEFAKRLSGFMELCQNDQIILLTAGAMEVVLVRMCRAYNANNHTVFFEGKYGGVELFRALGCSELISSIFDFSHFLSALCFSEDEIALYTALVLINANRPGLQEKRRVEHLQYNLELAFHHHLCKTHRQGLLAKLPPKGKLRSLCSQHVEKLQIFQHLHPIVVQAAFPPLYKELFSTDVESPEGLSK
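Luminescence from a UAS-regulated Photinus luciferase reporter in stably transfected Drosophila Schneider cells is measured; decreased signal marks ROR gamma inhibition. Fusion expression is induced by 700 uM copper sulfate for 20 hr.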
Mito fusion act – blocks mitochondrial division or promotes mitochondrial fusion | S. cerevisiae fusion-defective mutant growth rescue, CellTiterGlo 48 h | Potency, µM (top dose mostly 46.1 µM), for inactives: at the highest dose growth rescue (activation), most hits filed as activators | 320,000 compounds, 0.23% hits | AID 485298; note: % of control where 0% means no effect; nearly all actives have a fitted effect of over 45% in size
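Luminescent cell viability in 1536-well qHTS format served as the measure of rescued growth in ts fusion-mutant S. cerevisiae cultured on non-fermentable YPEG for 48 hours at 37C.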
Starred values were filed as active, the others as inactive; ? = inconclusive; nt = no result shown. A selection: hits, their analogues and other compounds. The true share with any hit is near 5.5%. Unless noted, calls come from the whole dose curve; as a rule, active = well fitted curve in the direction sought with a large enough effect; inconclusive = small, poorly fitted or top-dose-only effect, or another doubt; inactive = no such curve, though single readings can be large; an effect the other way counts as inactive or inconclusive. Potency is the fitted concentration of half-maximal effect.

SMILES | a7 integrin act | VP16 counter | uPA surface inh | Chronic BCR inh | RORg inh | Mito fusion act
COc1ccccc1C(=O)/C=C/c1ccc(N2CCCCC2)c([N+](=O)[O-])c1 | -61% | 6.3µM* | ? | ? | 5.6µM* | 4%
CC(=O)c1ccc(NC(=S)N2c3ccccc3CC2C)cc1 (stereo unspecified) | ? | 0% | -1% | 3% | ? | -8%
CC(=O)Nc1cccc2ncccc12 | 10% | 2% | -1% | 5% | -19% | -3%
O=C(Nc1nnc(-c2ccc3c(c2)CCCC3)o1)c1ccc(Cl)cc1Cl | -21% | 1.6µM* | ? | ? | 1.6µM* | ?
Cc1cc(C)n(CCC(=O)N/N=C/c2ccccc2O)n1 | -15% | 1.3µM* | ? | 0% | 1.3µM* | -4%
O=[N+]([O-])c1ccc(Sc2ccncn2)c([N+](=O)[O-])c1 | -66% | nt | nt | nt | nt | nt
CC1(C)Cc2c(cnn2-c2cccc(F)c2)C(NC(=O)CCc2cnccn2)C1 (stereo unspecified) | 3.2µM* | ? | 6% | 4% | 25% | -19%
CCCCN(C)CCNC(=O)CCNC(=O)Cn1ccc2ccccc2c1=O | 0% | 4% | -3% | 5% | 9% | 18µM*
CC1=CC(=O)C2=C(C)C[C@@H]3OC(=O)[C@@H](C)[C@H]3C=C12 | nt | 1% | nt | nt | -18% | nt
COc1ccccc1NC(=O)NCCc1c[nH]c2ccccc12 | -8% | 0% | 15% | ? | 21% | -5%
CC1CC2C3CCC4=CC(=O)C=C[C@@]4(C)[C@]3(F)C(O)C[C@]2(C)[C@]1(O)C(=O)COP(=O)(O)O (stereo partly specified) | nt | -2% | nt | nt | 16% | nt
Cc1c(Cl)cccc1NC(=O)c1oc2ccc(S(=O)(=O)N3CCC4(CC3)OCCO4)cc2c1C | nt | nt | nt | -17% | nt | nt
CC(C)c1ccc(S(=O)(=O)NCc2ccc3c(c2)OCO3)cc1 | -22% | -4% | 1% | 0% | -7% | 9%
CCOC(=O)C1CCCN(C(=S)NC(=O)/C=C/c2ccc(F)cc2)C1 (stereo unspecified) | 15% | 7.1µM* | 11% | ? | 10µM* | -36%
CCOC(=O)CC1CCCCN1C(=O)c1cc(COc2cccc3cnccc23)on1 (stereo unspecified) | -47% | 4µM* | -26% | 5% | ? | 1%
COc1cc(OC)c(OC)cc1CNC(=O)c1ccc(COc2ccccc2)cc1 | -26% | 10% | -4% | 0% | ? | -3%
COC(=O)[C@H](COC(C)(C)C)NC(=O)O[C@@H]1Cc2cc(Br)ccc2O[C@H]1c1cccc(OC)c1 | nt | -5% | nt | nt | 27% | nt
COc1cccc(NC(=S)NCCc2ccccn2)c1 | -32% | 18µM* | -2% | -9% | ? | 0%
CN(C(=O)COC(=O)Cc1c(F)cccc1Cl)c1c(N)n(Cc2ccccc2)c(=O)[nH]c1=O | -4% | nt | -3% | -1% | nt | -3%
Cc1ccc(-c2nnc(SCC(=O)CC(=O)Nc3ccccc3)n2-c2ccccc2)cc1 | -1% | ? | 3% | 2% | 3.5µM* | -5%
COc1ccc(-n2c(=S)[nH]c3cc(C(=O)NCCCN4CCCC4=O)ccc3c2=O)c(OC)c1 | 8% | -18% | -2% | 14% | ? | 2%
Fc1ccc(/C=C2\CCCC3=C2NC(=S)NC3c2ccc(F)cc2)cc1 (stereo unspecified) | nt | ? | nt | 0% | 8.9µM* | 16%
CC(=O)N1N=C(c2cccc([N+](=O)[O-])c2)OC1c1ccc(Br)cc1 (stereo unspecified) | -11% | -5% | -5% | -11% | 0% | -2%
COc1cccc(NC(=O)C2CCC2)c1 | -5% | nt | 1% | 3% | nt | 15%
